Test [1] can be described thus: CCTE_Harrill_HTTr_Apoptosis_MCF7: CCTE's 6-hour Apoptosis Assessment for the High-Throughput Transcriptomics (HTTr) Platform, in MCF-7 cells cultured in DMEM + 10% fetal bovine serum, Harrill Lab (AID 2284011). The gist of the method: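 High-content imaging of CellEvent Caspase 3/7 Green signal follows a six-hour exposure, with eight concentrations per chemical. MCF-7 cells grown in DMEM plus 10% fetal bovine serum; activity fitted in both directions against DMSO.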

Test [2] in a line: CCTE_Harrill_HTTr_CellCount_MCF7: CCTE's Cell Proliferation Assessment for the High-Throughput Transcriptomics (HTTr) Platform, Harrill Lab (AID 2284012; active = hit-call score of the fitted dose curve at least 0.9, where 1 is the maximum;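 also: cells exposed to compound for six hours; intended direction is loss of nuclei count meaning fewer cells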). Summed up: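 Cell count served as viability reporter: loss of Hoechst-stained nuclei, counted by high content imaging, marks decreased growth or survival. Exposure was 6 h in MCF-7 cells across eight concentrations, with DMSO as baseline.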

Test [3] addresses Estrogen receptor (Homo sapiens) (UniProt P03372). Nature of the test: CCTE_Deisenroth_AIME_96WELL_LUC_Active: CCTE's 96-well Estrogen Receptor Transactivation Assay with AIME metabolic competence (ERTA luciferase; metabolism positive), Deisenroth Lab (AID 2284023; active = hit-call score of the fitted dose curve at least 0.9, where 1 is the maximum). Summed up: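 Metabolism-positive mode: induced rat hepatic S9 in alginate microspheres conditions test solutions (0.002 - 200 uM, 10 points) for 2 hours. VM7Luc4E2 ER luciferase reporter cells then exposed 24 h; positive-direction fit against 17beta-estradiol, n=4 typical.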

The target is the same in test [4]. Put plainly: CCTE_Deisenroth_AIME_96WELL_LUC_Inactive: CCTE's 96-well Estrogen Receptor Transactivation Assay without AIME metabolic competence (ERTA luciferase; metabolism negative), Deisenroth Lab (AID 2284025; active = hit-call score of the fitted dose curve at least 0.9, where 1 is the maximum). Summed up: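 Metabolism-negative arm: chemicals (0.002–200 uM, 10 points) incubated 2 h with alginate-water microspheres, then medium moved onto VM7Luc4E2 cells for 24 h luciferase read-out. Positive direction vs 17beta-estradiol; n≥4 experiments.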

Test [5] is described as follows: CCTE_Deisenroth_AIME_96WELL_CTox_Inactive: Cytotoxicity Assessment (CTOX) in CCTE's 96-well Estrogen Receptor Transactivation Assay without AIME metabolic competence (metabolism negative), Deisenroth Lab (AID 2284029; active = hit-call score of the fitted dose curve at least 0.9, where 1 is the maximum). The gist of the method:
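Metabolism-negative mode: alginate-water lids without rat S9, 2 h pre-incubation of 10-point series (0.002 - 200 uM). Conditioned medium on VM7Luc4E2 cells 24 h; loss of fluorescent live-cell protease signal marks cytotoxicity.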

Test [6] addresses Estrogen receptor (Homo sapiens) (UniProt P03372). Nature of the test: CCTE_Deisenroth_AIME_384WELL_LUC_Active: CCTE's 384-well Estrogen Receptor Transactivation Assay with AIME metabolic competence (ERTA luciferase; metabolism positive), Deisenroth Lab (AID 2284030; active = hit-call score of the fitted dose curve at least 0.9, where 1 is the maximum). Summed up: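 VM7Luc4E2 breast cells were given, for 24 hours, medium pre-incubated for 2 hours with parent chemical (0.002-200 uM, 10 concentrations) and alginate-encapsulated phenobarbital/beta-naphthoflavone-induced rat hepatic S9. Luciferase gain of signal was fitted against 17beta-estradiol; n=4 or more.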

The nature of test [7]: CCTE_Shafer_MEA_acute_burst_number: CCTE's Neural Acute Assay for Single-Electrode Bursts, Shafer Lab (AID 2284013). Summed up: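 Burst totals were derived with adaptive spike detection (8x rms threshold) on filtered signals from rat cortical cultures; change relative to pre-treatment baseline after 40-min compound exposure (0.03-40 uM) was fitted in the negative direction against DMSO.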

Test [8] is described as follows: CCTE_Shafer_MEA_acute_per_burst_spike_number_mean: CCTE's Neural Acute Assay for Average Number of Spikes Per Burst, Shafer Lab (AID 2284015).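 Also: hits are decreases in mean spikes per burst versus baseline.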 The gist of the method:
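Percent change in mean spikes per single-electrode burst is compared between a 40 min baseline and a 40 min recording with compound (0.03-40 uM). Cultures were rat cortical neurons on MEA plates at DIV 13 or 15, recorded at 37 C, with DMSO as the negative control.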

A short description of test [9]: CCTE_Shafer_MEA_acute_burst_percentage_mean: CCTE's Neural Acute Assay for Percentage of Spikes in a Burst, Shafer Lab (AID 2284017).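 As to AC50: curve fitted for loss of signal so potency reflects decreased burst percentage.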 The gist of the method:
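Well-level mean burst percentage from a 40-min recording after compound (0.03-40 uM) expressed as percent change from a 40-min baseline at 37C. Cultures: primary rat cortical neurons on MEA, dosed on DIV 13 or 15; fitted downward relative to DMSO.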

Test [10] is described as follows: CCTE_Shafer_MEA_acute_burst_percentage_std: CCTE's Neural Acute Assay for Standard Deviation of Burst Percentage, Shafer Lab (AID 2284018).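 Also: fitted in the negative direction so actives lower burst percentage SD.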 The gist of the method:
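Primary rat cortical neurons on 16-electrode MEA wells were recorded 40 min at baseline (DIV 13 or 15), then 40 min after compound (0.03-40 uM), at 37 C. Well value is SD across electrodes of spikes-in-bursts/total spikes; endpoint is percent change, DMSO-referenced.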

A short description of test [11]: CCTE_Shafer_MEA_acute_per_network_burst_spike_number_mean: CCTE's Neural Acute Assay for Average Number of Spikes in a Network Burst, Shafer Lab (AID 2284019). The gist of the method:
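Acute exposure of rat primary cortical networks (DIV 13/15) on MEAs; adaptive spike detection at 8x rms noise, 37 C. Percent change in spikes per network burst after 40 min with compound (0.03-40 uM), negative direction vs DMSO.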

A short description of test [12]: CCTE_Shafer_MEA_acute_per_network_burst_spike_number_std: CCTE's Neural Acute Assay for Standard Deviation of Number of Spikes in a Network Burst, Shafer Lab (AID 2284020).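 Also: fitted for decrease in spike-number SD versus DMSO so actives lower it.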 The gist of the method:
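Acute MEA exposure, rat cortical neurons, 0.03-40 uM. Per-well % change versus own baseline; DMSO as negative control.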

Test [13] in a line: CCTE_Shafer_MEA_acute_per_network_burst_electrodes_number_mean: CCTE's Neural Acute Assay for Mean Number of Electrodes in a Network Burst, Shafer Lab (AID 2284021).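 Also: curves fitted for decreases only so hits reduce electrodes per burst.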 Summed up: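 Percent change from baseline was computed as mean electrode count per network burst, comparing 40 min recordings before and during compound (0.03-40 uM) exposure. Cultures were rat cortical neurons at DIV 13 or 15, recorded on MEAs at 37 C with an adaptive 8x rms threshold.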

A short description of test [14]: CCTE_Shafer_MEA_acute_network_burst_percentage: CCTE's Neural Acute Assay for Percentage of Network Bursts, Shafer Lab (AID 2284022).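 Also: curves fitted for loss so actives lower network burst percentage.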 The gist of the method:
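Network burst percentage (spikes in network bursts divided by total spikes) recorded at 37 C over 40 min baseline and 40 min after compound, 0.03-40 uM, in rat cortical cultures at DIV 13 or 15. Analysed as percent change from baseline versus DMSO.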

Test [15] can be described thus: CCTE_Shafer_MEA_acute_cross_correlation_area: CCTE's Neural Acute Assay for Area of Cross Correlation, Shafer Lab (AID 2284024).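 Also: rat primary cortical neuron networks on 48-well MEA at DIV 13 or 15 with 40 min exposure; area under pooled inter-electrode spike cross-correlation near zero lag as percent change from own baseline; curves fitted for loss of cross-correlation area so actives lower synchrony.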 Summed up: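 Percent change in well-wide cross-correlation area (window around zero lag) between 40 min baseline and 40 min post-compound recordings, 37 C; rat cortical cultures on MEA at DIV 13 or 15, dosed 0.03-40 uM, wells needing >/= 10 active electrodes.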

Test [16] in a line: CCTE_Shafer_MEA_acute_cross_correlation_HWHM: CCTE's Neural Acute Assay for Cross Correlation at Half Width at Half Maximum, Shafer Lab (AID 2284026).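 Also: percent change per well from pre-dose baseline in spike cross-correlogram half width; hits are a decrease in cross-correlogram half width relative to DMSO.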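 As to Outcome: spontaneous network firing of rat primary cortical neurons on multiwell microelectrode arrays.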 Summed up: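 Per-well percent change in cross-correlogram half width at half maximum, derived from 40-min recordings before and after compound (0.03-40 uM) at 37 C. Cultures were rat cortical neurons, DIV 13 or 15, with adaptive spike detection at 8x rms.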

A short description of test [17]: CCTE_Shafer_MEA_acute_synchrony_index: CCTE's Neural Acute Assay for Synchrony, Shafer Lab (AID 2284027).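 Also: network synchrony index of spontaneous spiking in primary rat cortical neurons on MEAs; fitted for loss of signal so actives lower synchrony relative to DMSO.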 Summed up: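 Plates equilibrated 20 min at 37 C, baseline recorded 40 min, compound (0.03-40 uM) added, then 40 min more recorded. Cells: primary rat cortical neurons, DIV 13 or 15. Per-well synchrony index change analysed in negative direction against DMSO.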

Test [18] can be described thus: CCTE_Shafer_MEA_dev_firing_rate_mean: CCTE's Neural Network Formation Assay for Mean Firing Rate, Shafer Lab (AID 2284031).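 As to AC50: curve fitted for loss of firing so AC50 reflects decreased mean firing rate.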 The gist of the method:
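Steps: seed rat cortical cells (1.5 x 10^5/well) with laminin on PEI-coated MEA; dose day 0; record DIV 5/7/9/12, full media and compound exchange after DIV 5 and 9 recordings; compute well-mean firing rate AUC.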

Test [19] is described as follows: CCTE_Shafer_MEA_dev_per_burst_spike_percent: CCTE's Neural Network Formation Assay for Percent of Spikes in a Burst, Shafer Lab (AID 2284032).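 As to AC50: fitted as a decrease in burst spike percentage below DMSO baseline.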 Summed up:
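Value is trapezoidal AUC over recordings on days 5, 7, 9 and 12 of the well-mean fraction of spikes falling in single-electrode bursts; rat cortical cultures exposed continuously from plating, treatment renewed DIV 5 and 9, fitted downward against DMSO.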

Several values for one entry are separate records, joined by “and”; a condition that tells them apart may be missing. Identical values can stand only once. Inconclusive results are not listed. Activity calls are given as the source filed them. The calls were made as follows, unless noted: active = hit-call score of the fitted dose curve at least 0.9, where 1 is the maximum; inactive = score below 0.9.

Outcome and AC50 data for twelve molecules are collected here from PubChem BioAssay (EPA / NIEHS).

Sequence of Estrogen receptor (Homo sapiens) (P03372 whole entry, looked up): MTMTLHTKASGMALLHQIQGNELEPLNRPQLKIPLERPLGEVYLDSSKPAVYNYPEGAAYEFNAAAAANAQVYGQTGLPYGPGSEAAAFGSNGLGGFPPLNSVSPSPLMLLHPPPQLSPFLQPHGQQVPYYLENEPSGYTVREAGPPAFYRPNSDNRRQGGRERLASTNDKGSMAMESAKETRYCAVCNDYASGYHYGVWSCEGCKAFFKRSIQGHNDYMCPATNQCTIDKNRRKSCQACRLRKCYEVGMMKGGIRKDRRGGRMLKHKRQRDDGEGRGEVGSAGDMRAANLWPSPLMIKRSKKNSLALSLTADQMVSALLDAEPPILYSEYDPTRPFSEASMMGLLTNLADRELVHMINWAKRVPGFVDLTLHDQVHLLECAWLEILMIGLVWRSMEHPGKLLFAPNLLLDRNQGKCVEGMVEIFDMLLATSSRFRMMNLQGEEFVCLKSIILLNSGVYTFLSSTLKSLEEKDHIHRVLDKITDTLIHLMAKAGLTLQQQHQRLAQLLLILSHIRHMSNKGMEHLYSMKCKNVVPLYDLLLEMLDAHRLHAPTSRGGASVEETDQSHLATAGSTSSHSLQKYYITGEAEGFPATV

As for `Oc1ccccc1-c1ccccc1`, the outcome in test [1], in test [2] and in [5] was inactive. The values for the concentration at half-maximal activity (AC50) in test [3], in test [4] and in test [6] were 68.8 µM (active), 58.3 µM (active) and 57.9 µM (active), respectively.

For the molecule `CCCCNC(=O)OCC#CI`, the outcome in test [1], in test [2], in test [7], in test [8], in test [10] and in test [11] was inactive. For the same molecule, the call in test [15] was inactive. Also, the concentration at half-maximal activity (AC50) in test [9] was 20 µM (active); in test [12], 6.46 µM (active); in [13], 20 µM (active); in test [14], 37.1 µM (active); in [16], 31.7 µM (active); in test [17], 15.5 µM (active). The AC50 in [18] was 3.81 µM (active) and 2.25 µM (active); in test [19], 3.25 µM (active) and 1.37 µM (active).

On to `CC(Oc1ccc(Cl)cc1Cl)C(=O)O` (configuration not stated), for which the outcome in test [1], in [7], in [8], in test [9], in test [10] and in test [11] was inactive. Further, the outcome in [12], in test [13], in [14], in test [15], in [16] and in [17] was inactive. The molecule was called inactive in test [6].

For the molecule `C=CC1(C)OC(=O)N(c2cc(Cl)cc(Cl)c2)C1=O` (configuration not stated), the outcome in [1], in [2], in [6], in [18] and in test [19] was inactive.

As to `CCOC(=O)CC(SP(=S)(OC)OC)C(=O)OCC` (configuration not stated), the result in [1], in [2] and in test [18] was inactive. The half-maximal activity concentration (AC50) in test [19] was 20.9 µM (active) and 15 µM (active).

As for `Fc1ccc(Oc2ccnc3cc(Cl)cc(Cl)c23)cc1`, the outcome in test [1], in test [7], in test [8], in test [9], in test [10] and in test [11] was inactive. For the same molecule, the molecule was called inactive in [12], in test [13], in test [14], in test [15], in [16] and in test [17].

Turning to `O=C(O)c1nc(Cl)ccc1Cl`, the result in test [1], in test [7], in [8], in test [9], in test [10] and in [11] was inactive. Moreover, the molecule was classed as inactive in test [12], in [13], in [14], in test [15], in test [16] and in test [17]. In [6], the result was inactive.

Turning to `C=CCC1=C(C)[C@@H](OC(=O)[C@@H]2[C@@H](C=C(C)C)C2(C)C)CC1=O`, the outcome in test [1], in test [8], in test [10], in test [11], in test [12] and in [15] was inactive. Moreover, the molecule was called inactive in test [18] and in test [19]. For the same molecule, the AC50 was 4.02 µM (active) in test [7]; 36.5 µM (active) in [9]; 10.8 µM (active) in test [13]; 31 µM (active) in test [14]; 36.2 µM (active) in test [16]; 27.2 µM (active) in test [17].

As to `CC1=C(C(=O)Nc2ccccc2)SCCO1`, the result in [1], in test [2] and in [6] was inactive.

On to `CCOc1cc(Oc2ccc(C(F)(F)F)cc2Cl)ccc1[N+](=O)[O-]`, for which the outcome in test [1] and in test [2] was inactive. For the same molecule, the concentration at half-maximal activity (AC50) in [18] and in [19] was 12.8 µM (active) each time.

Turning to `CNC(=O)ON=CC(C)(C)SC`, the result in test [1], in test [7], in [8], in [9], in test [10] and in [11] was inactive. The call in [12], in test [13], in test [14], in [15], in [16] and in [17] was inactive. The molecule was called inactive in [18] and in test [19].

Turning to `COP(=S)(OC)Oc1nc(Cl)c(Cl)cc1Cl`, the result in [1], in test [2], in test [7], in test [10], in [11] and in [13] was inactive. The call in test [14], in test [15], in test [16], in [17], in test [18] and in test [19] was inactive. Also, the values for the AC50 in test [9] and in test [12] were 0.102 µM (active) and 0.358 µM (active), respectively.
